# The whole screen tested about 1,300 compounds, of which about 240 (18%) were called active. Roughly 8% stayed inconclusive and do not appear here. Only a sample is shown. Results with a measured potency or affinity are listed apart. Values without a mark were called inactive. The rule behind the calls is not given here.
# Experiment: toxicity to human hepatoma HepG2 cells – cell-based, cherry-picked samples, cytotoxicity control, dose response (AID 1159577);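 note: 0% = neutral control wells and -100% = positive control wells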
# Conditions: HepG2 cytotoxicity counterscreen, plate reader; series mostly up to 19.5 µM; activity change, negative = cytotoxicity: at the top concentration
row,SMILES,"activity change, negative = cytotoxicity"
1,COc1ccccc1S(=O)(=O)N(C)C[C@H]1Oc2cc(/C=C/c3ccccc3)ccc2S(=O)(=O)N([C@H](C)CO)C[C@@H]1C,-16.6%
2,COc1ccc(NC(=O)Nc2ccc3c(c2)[C@@H]2C[C@H](CC(=O)N[C@@H](C)c4ccccc4)O[C@H](CO)[C@@H]2O3)cc1,-17.7%
3,CN(C)CC(=O)N1C[C@@H]2N[C@H](C1)C2c1ccc(/C=C/c2ccccc2)cc1 (stereo not given in full),-13.3%
4,O=C(C1CC1)N1C[C@@H]2N[C@H](C1)C2c1ccc(-c2ccccc2F)cc1 (stereo not given in full),2.15%
5,N#Cc1ccc(-c2ccc(C3[C@@H]4CN(C(=O)C5CCCCC5)C[C@H]3N4)cc2)cc1 (stereo not given in full),-12.2% [at 21 µM]
6,CN(C)C(=O)c1ccc(-c2ccc([C@H]3[C@H](CO)N4CCCCN(C(=O)C5CC5)C[C@@H]34)cc2)cc1,2.99%
7,CN(C)CC#Cc1ccc([C@H]2[C@H](CO)N3CCCCN(C(=O)CN(C)C)C[C@@H]23)cc1,12.3%
8,N#Cc1ccc(-c2ccc(C3[C@@H]4CN(C(=O)C5CCCC5)C[C@H]3N4)cc2)cc1 (stereo not given in full),4.25%
9,COc1ccc(CNC(=O)C[C@H]2C=C[C@@H](NS(=O)(=O)c3cccc(OC)c3)[C@@H](CO)O2)cc1,-6.58% [at 21 µM]
10,Cc1noc(C)c1NC(=O)Nc1ccc2c(c1)C(=O)N([C@H](C)CO)C[C@@H](C)[C@@H](CN(C)S(C)(=O)=O)O2,-16.8%
11,N#Cc1cccc(-c2ccc(C3[C@@H]4CN(C(=O)C5CCC5)C[C@H]3N4)cc2)c1 (stereo not given in full),-12.6%
12,O=C(C1CC1)N1C[C@@H]2N[C@H](C1)C2c1ccc(-c2cccc(F)c2)cc1 (stereo not given in full),-22.1%
13,C[C@@H]1CN([C@@H](C)CO)C(=O)c2c(c3ccccc3n2C)-c2ccccc2CO[C@@H]1CN(C)C(=O)Nc1cccc(Cl)c1Cl,2.47%
14,C[C@H]1CN([C@@H](C)CO)C(=O)CCCn2nncc2CO[C@@H]1CN(C)C(=O)Nc1ccc(N2CCCCC2)cc1,-6.14%
15,OC[C@H]1CC[C@@H]2O[C@H](CCc3ccc(-c4ccc(F)cc4)cc3)[C@H](n3cc(C4CC4)nn3)C[C@@H]2O1,-20.8%
16,OC[C@@H]1CC[C@@H]2O[C@H](CCc3ccc(-c4ccccc4)cc3)[C@H](n3cc(-c4ccccc4)nn3)C[C@@H]2O1,-6.72%
17,O=C(C[C@@H]1CC[C@@H]2[C@H](COC[C@@H](O)CN2S(=O)(=O)c2ccccc2)O1)NCc1ccc(-c2ccccc2)cc1,-5.27%
18,COc1cccc(CN2C[C@@H]3N[C@H](C2)C3c2ccc(-c3ccncc3)cc2)c1 (stereo not given in full),-28.2%
19,N#Cc1cccc(-c2ccc(C3[C@@H]4CN(C(=O)C5CC5)C[C@H]3N4)cc2)c1 (stereo not given in full),9.55% [at 21 µM]
20,COc1ccc(NC(=O)Nc2cccc3c2O[C@H](CN(C)C(=O)Nc2cccc4ccccc24)[C@H](C)CN([C@@H](C)CO)C3=O)cc1,9.07%
21,CC(C)NC(=O)N1[C@@H](CO)[C@@H](c2ccccc2)C12CN(Cc1ccc(F)cc1)C2,13%
22,CO[C@@H]1CN(C)C(=O)c2cc(NC(=O)Cc3ccccc3)ccc2OC[C@H](C)N(C(=O)c2ccccc2F)C[C@@H]1C,7.81%
23,CCCC(=O)N1CC2(C1)CN(Cc1ccc(Cl)cc1)[C@H](CO)c1[nH]c3cc(OC)ccc3c12,-20.9% [at 21 µM]
24,COc1ccc(C#Cc2cccc(-c3nc(C(=O)N[C@@H]4CCN(Cc5ccccc5)C4)cc4c3[C@@H](CCO)N(S(=O)C(C)(C)C)C4)c2)cc1OC (stereo not given in full),-9.01%

row,SMILES,"activity change, negative = cytotoxicity"
1,C[C@H](CO)N1C[C@H](C)[C@H](CN(C)S(=O)(=O)c2ccccc2F)OCc2ccccc2-c2c(n(C)c3ccccc23)C1=O,-0.432%
2,COc1cccc(-c2ccc([C@@H]3[C@H](CO)N4CCCCN(C(=O)c5ccc(F)cc5)C[C@@H]34)cc2)c1,-13.9%
3,COc1ccc2c3c([nH]c2c1)[C@@H](CO)N(Cc1ccccc1F)CC31CN(C(=O)C2CCCC2)C1,-29.4%
4,COc1ccc(NC(=O)N(C)C[C@H]2OCc3ccccc3-c3c(n(C)c4ccccc34)C(=O)N([C@H](C)CO)C[C@@H]2C)c(OC)c1,0.059% [at 21 µM]
5,CC(C)c1cn([C@H]2C[C@@H]3O[C@H](CO)CC[C@@H]3O[C@@H]2CCc2ccc(C#CC3(O)CCCC3)cc2)nn1,19.1%
6,COCC(=O)Nc1ccc2c(c1)OC[C@@H](C)N(C(=O)NC(C)C)C[C@@H](C)[C@@H](OC)CN(C)C2=O,19.4%
7,N#C[C@@H]1[C@@H](c2ccccc2-c2ccccc2F)[C@@H](CO)N1C(=O)C1CCOCC1,21.1%
8,COc1ccc(-c2ccc3c(c2)[C@@H]2[C@@H](CCN2Cc2ccncc2)[C@@H](CO)N3)cc1,0.859% [at 21 µM]
9,CO[C@@H]1CN(C)C(=O)c2ccc(NC(=O)Nc3ccc(F)cc3)cc2OC[C@@H](C)N(C(=O)c2ccc(F)cc2)C[C@H]1C,-20.5%
10,CC(C)CC#Cc1ccc([C@H]2[C@@H](CO)N3C(=O)CN(C(=O)Cc4ccccc4)C[C@H]23)cc1,4.84%
11,C[C@H](CO)N1C[C@H](C)[C@@H](CN(C)C(=O)Nc2ccc(-c3ccccc3)cc2)OCc2ccccc2-c2c(n(C)c3ccccc23)C1=O,8.31%
12,COc1ccc2c3c([nH]c2c1)[C@H](CO)N(Cc1ccccc1Cl)CC31CCN(C(C)=O)CC1,-18%
13,C[C@@H]1CN([C@H](C)CO)C(=O)c2cc(C#Cc3ccccc3F)cnc2O[C@H]1CN(C)C(=O)c1ccc2c(c1)OCO2,25.6%
14,COc1ccc(-c2ccccc2[C@H]2[C@@H](C#N)N(C(=O)C3CCCC3)[C@H]2CO)cc1,-5.04%
15,CN1c2ccc(C3=CCCCC3)cc2[C@H]2[C@H](CCN2C(=O)C2CC2)[C@@H]1CO,-2.49%
16,COC(=O)c1ccc(CN2CC(=O)N3[C@H](CO)[C@@H](c4ccc(-c5ccccc5F)cc4)[C@H]3C2)cc1,5.03%
17,CC(C)NC(=O)N1CCCCN2[C@H](CO)[C@@H](c3ccc(C#C[C@H](C)O)cc3)[C@@H]2C1,-6.05%
18,CCC(=O)N1CCC2(CC1)CN(C(=O)Nc1ccc(F)cc1)[C@@H](CO)c1c2c2ccc(OC)cc2n1C,7.49%
19,C[C@H]1CN([C@@H](C)CO)C(=O)c2cc(NC(=O)Cc3cn(C)c4ccccc34)ccc2O[C@H]1CN(C)S(=O)(=O)c1cccs1,23.9%
20,C[C@@H]1CN([C@H](C)CO)S(=O)(=O)c2ccc(-c3ccncc3)cc2O[C@@H]1CN(C)Cc1ccc(Oc2ccccc2)cc1,-27.5%
21,C[C@@H]1CN([C@H](C)CO)C(=O)c2cccc(NC(=O)Nc3cccc4ccccc34)c2O[C@@H]1CN(C)C(=O)Nc1ccc(F)cc1,-28.1%
22,C/C=C/c1ccc2c(c1)[C@H]1[C@H](CCN1C(=O)c1cccc(F)c1)[C@H](CO)N2,-6.44%
23,O=C(O)C[C@@H]1C[C@@H]2c3cc(NS(=O)(=O)c4ccccc4)ccc3O[C@@H]2[C@H](CO)O1,-22.3%
24,C[C@@H](NC(=O)C[C@H]1C[C@@H]2c3cc(NS(=O)(=O)c4ccc(F)cc4)ccc3O[C@@H]2[C@H](CO)O1)c1ccccc1,-1.47%

row,SMILES,"activity change, negative = cytotoxicity"
1,CCS(=O)(=O)N1CCC2(CC1)CN(Cc1ccc3c(c1)OCO3)[C@@H](CO)c1[nH]c3cc(OC)ccc3c12,-14.1%
2,CCCNC(=O)N1[C@H](C#N)[C@H](c2ccc(C#Cc3cccc(F)c3)cc2)[C@H]1CO,-1.23%
3,N#Cc1cccc(-c2ccc3c(c2)[C@@H]2[C@@H](CCN2Cc2cncnc2)[C@H](CO)N3)c1,-6.56% [at 21 µM]
4,N#Cc1cccc(-c2ccc3c(c2)[C@H]2[C@H](CCN2Cc2ccncc2)[C@@H](CO)N3)c1,-4.34% [at 21 µM]
5,O=C(C1CCCC1)N1CC[C@@H]2[C@H]1c1cc(-c3cccc(F)c3)ccc1N[C@@H]2CO,1.55%
6,O=C(Cc1ccncc1)N1CC[C@@H]2[C@@H](CO)Nc3ccc(-c4cccc(F)c4)cc3[C@@H]21,9.47%
7,COc1ccc(S(=O)(=O)N(C)C[C@H]2Oc3c(NC(=O)Nc4ccc5c(c4)OCO5)cccc3C(=O)N([C@@H](C)CO)C[C@H]2C)cc1,-19.6%
8,CCc1nc(N2[C@H](C#N)[C@H](c3ccccc3-c3ccccc3F)[C@H]2CO)sc1C,-24%
9,COc1ccc(CN2CC3(CN(C(=O)Cc4ccccc4)C3)c3c([nH]c4cc(OC)ccc34)[C@H]2CO)cc1,-13.9% [at 21 µM]
10,CO[C@H]1CN(C)C(=O)c2ccc(NC(=O)Nc3cc(F)ccc3F)cc2OC[C@@H](C)N(C)C[C@H]1C,10.8%
11,COc1ccc2c3c(n(C)c2c1)[C@H](CO)N(C(=O)CC1CC1)CC31CCN(Cc2nccs2)CC1,-4.39%
12,Cc1ccccc1S(=O)(=O)N1[C@H](C#N)[C@H](c2ccc(C#CC3CCCC3)cc2)[C@@H]1CO,-7.23%
13,CN1c2ccc(C#Cc3cccnc3)cc2[C@@H]2[C@@H](CCN2S(=O)(=O)c2ccccc2F)[C@@H]1CO,18.3%
14,Cc1ccc(S(=O)(=O)N(C)C[C@H]2OCc3ccccc3-c3c(n(C)c4ccccc34)C(=O)N([C@@H](C)CO)C[C@@H]2C)cc1,22.6%
15,O=S(=O)(c1ccc(F)cc1)N1C[C@@H]2N[C@H](C1)C2c1ccc(-c2ccc(F)cc2)cc1 (stereo not given in full),-10.6%
16,Cc1ccc(S(=O)(=O)N2C[C@@H]3N[C@H](C2)C3c2ccc(-c3ccncc3)cc2)cc1 (stereo not given in full),-10.5% [at 21 µM]
17,O=S(=O)(c1ccc(-c2ccccc2)cc1)N1C[C@@H]2N[C@H](C1)[C@@H]2c1ccc(-c2cccnc2)cc1,-36.2%
18,Cn1cnc(S(=O)(=O)N2C[C@@H]3N[C@H](C2)C3c2ccc(-c3ccccc3F)cc2)c1 (stereo not given in full),-4.06%
19,Cc1ccc(-c2ccc(C3[C@@H]4CN(S(=O)(=O)c5ccccc5)C[C@H]3N4)cc2)cc1 (stereo not given in full),-22.7%
20,N#Cc1ccc(-c2ccc(C3[C@@H]4CN(S(=O)(=O)c5ccc(F)cc5)C[C@H]3N4)cc2)cc1 (stereo not given in full),18.2%
21,COc1cccc(-c2ccc3c(c2)[C@H]2[C@H](CCN2C(=O)C2CCCC2)[C@H](CO)N3)c1,-23.9% [at 21 µM]
22,COc1ccc2c3c(n(C)c2c1)[C@@H](CO)N(C(=O)c1ccc(F)cc1)CC31CCN(C(=O)Nc2ccc(F)cc2)CC1,0.95%
